Assay outcomes deposited in PubChem by Sanford-Burnham Center for Chemical Genomics.
NALP3 yeast inh – NALP3 inflammasome inhibitors in reconstituted yeast, primary screen, luminescence, uHTS | Yeast reconstituted NLRP3/ASC/caspase-1, beta-gal luminescence, 24 h | inhibition, % at 10 µM | 0.39% of 330,000 active | AID 2825, 2010;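 active = inhibition of 50% or more; inactive = inhibition below 50%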;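 also: plate controls were induced DMSO wells for no effect and uninduced yeast grown without galactose for full effect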
NALP1 inh – NALP1 inflammasome inhibitors in reconstituted yeast, colorimetric, S. cerevisiae, triplicate retest | S. cerevisiae NALP1/ASC/caspase-1 growth, X-gal OD620, 72 h | inhibition, % at 10 µM | 0.61% of 280,000 active | AID 2071, 2009; in the data active = inhibition mostly above about 24%, no sharp cut-off; inactive = mostly below about 32%
TIM10 inh – growth inhibitors of isogenic TIM10 control yeast, primary screen, counter-screen for tim10-1 yeast inhibitor project, luminescence, uHTS | AID 463195, 2010 | S. cerevisiae TIM10 strain growth, BacTiter-Glo luminescence, 24 h | 1.4% of 330,000 active | inhibition, % at 10 µM;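 active = inhibition of 40% or more at the single tested concentration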;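 also: wild-type TIM10 isogenic control strain grown at permissive 25 °C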
tim10-1 inh – growth inhibitors of tim10-1 mutant yeast, primary screen, luminescence, uHTS; S. cerevisiae tim10-1 ts strain growth, BacTiter-Glo, 24 h; inhibition, % at 20 µM; 2.2% of 330,000 active;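 active = inhibition of at least 40%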;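 also: mutant grown at 25 °C; 0% = DMSO wells with yeast and 100% = wells holding no yeast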
tim23-1 inh – growth inhibitors of tim23-1 mutant yeast, primary screen, luminescence, uHTS; AID 463212, 2010; inhibition, % at 20 µM; 1.3% of 330,000 active; S. cerevisiae tim23-1 growth, BacTiter-Glo luminescence, 24 h;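 active = growth inhibition of the mutant yeast at or above 50%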;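 also: temperature-sensitive mutant grown at 25 °C; plate controls were DMSO-treated mutant yeast for no effect and medium wells lacking yeast for full effect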
tim10-1 conf – growth inhibitors of tim10-1 mutant yeast, confirmation, single concentration, luminescence, S. cerevisiae; shares compounds with tim10-1 inh; S. cerevisiae tim10-1 ts strain growth, BacTiter-Glo, 24 h; AID 463213, 2010; 56% of 7,400 active; inhibition, % at 20 µM;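 active = inhibition of yeast growth at or above a set limit in either of two repeat tests at 20 µM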;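 also: tim10-1 mutant grown at permissive 25 °C to find synthetic lethal compounds; 0% = DMSO yeast wells and 100% = medium wells without yeast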
TIM10 conf – growth inhibitors of wild-type TIM10 yeast, confirmation, counter-screen for tim10-1 synthetic lethality project, single concentration, luminescence, S. cerevisiae; shares compounds with TIM10 inh; S. cerevisiae tim10 strain growth, BacTiter-Glo luminescence, 24 h; inhibition, % at 10 µM; 63% of 4,600 active;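 active = inhibition of yeast growth at or above a set limit in either of two replicates at 10 µM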;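 also: this counterscreen used the strain with wild-type TIM10; 0% = yeast with DMSO and 100% = medium wells lacking yeast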
Active calls of the source: *. Only some compounds are listed: those with a hit (about 4% of all), similar ones and a draw of the others.

CCOC(=O)c1ccc(NC(=O)CC2Sc3ncnn3C2=O)cc1 (stereo not given) was read as NALP3 yeast inh 34, NALP1 inh 93*, TIM10 inh 75*, tim10-1 inh 61*, tim23-1 inh 25, tim10-1 conf 58* and TIM10 conf 58*.
`CCNC(=S)N/N=C/c1cccc(OCc2c(F)cccc2Cl)c1` gave NALP3 yeast inh -4, NALP1 inh -3, TIM10 inh 53*, tim10-1 inh 44*, tim23-1 inh 31, tim10-1 conf 37* and TIM10 conf 41*.
`C/C(=N\NC(=S)NCc1ccccc1)c1ccc(Br)cc1` gave NALP3 yeast inh 4, NALP1 inh 2, TIM10 inh 40, tim10-1 inh 49*, tim23-1 inh 13, tim10-1 conf 24 and TIM10 conf 32*.
`CCCOc1ccc(C(=O)C(CN2CCOCC2)c2ccccc2)cc1` (stereo not given) gave NALP3 yeast inh 27, NALP1 inh -5, TIM10 inh 50*, tim10-1 inh 46*, tim23-1 inh 32, tim10-1 conf 46* and TIM10 conf 8.
Cc1cccc(OCC(=O)Nc2ccccc2N2CCCC2)c1C was read as NALP3 yeast inh 16, TIM10 inh -1, tim10-1 inh 12 and tim23-1 inh 16.
Screening CC(Sc1nnc(-c2cccnc2)n1N)C(=O)Nc1ccc2c(c1)OCCO2 (stereo not given) returned NALP3 yeast inh 20, TIM10 inh -3, tim10-1 inh 9 and tim23-1 inh -1.
Screening O=C(c1ccco1)N1CCN(c2ncnc3scc(-c4ccccc4)c23)CC1 returned NALP3 yeast inh -2, NALP1 inh 21, TIM10 inh 44*, tim10-1 inh 47*, tim23-1 inh 28, tim10-1 conf 42* and TIM10 conf -3.
`COc1ccc2nc3oc(C(=O)NC4CCN(Cc5ccccc5)CC4)cc3cc2c1` gave NALP3 yeast inh 42, NALP1 inh 7, TIM10 inh 74*, tim10-1 inh 52*, tim23-1 inh 34, tim10-1 conf 50* and TIM10 conf 44*.
Screening O=C(N1CCN=C1SCc1cccnc1)C12CC3CC(CC(C3)C1)C2 returned NALP3 yeast inh 2, NALP1 inh -3, TIM10 inh 45*, tim10-1 inh 45*, tim23-1 inh 45, tim10-1 conf 40* and TIM10 conf 47*.
Screening Cc1ccccc1CN1[C@@H]2c3ccccc3C[C@@H]2OCCS1(=O)=O returned NALP3 yeast inh 35, NALP1 inh 17, TIM10 inh -6, tim10-1 inh 12 and tim23-1 inh 26.
`Cc1ccc(CCNC(=O)Cn2ccc3cc(S(=O)(=O)N4CCCC4)ccc32)cc1` gave NALP3 yeast inh -8, NALP1 inh -2, TIM10 inh -1, tim10-1 inh 11 and tim23-1 inh 1.
For CCOC(=O)[C@H]1NN=C(C(=O)OC)[C@@H]1c1ccccc1 the results were NALP3 yeast inh 9, NALP1 inh 4, TIM10 inh -11, tim10-1 inh 11 and tim23-1 inh 11.
Screening CCCN1C(=O)/C(=C/c2ccc(C)s2)NC1=S returned NALP3 yeast inh -6, NALP1 inh 0, TIM10 inh 45*, tim10-1 inh 47*, tim23-1 inh 36, tim10-1 conf 12 and TIM10 conf 40*.
Screening O=C(c1cc(-c2ccc3c(c2)OCO3)on1)N1CCN(c2ccccc2)CC1 returned NALP3 yeast inh 30, NALP1 inh -1, TIM10 inh 44*, tim10-1 inh 41*, tim23-1 inh 40, tim10-1 conf 31* and TIM10 conf 41*.
Screening O=C(CCl)N(c1ccc(Cl)cc1)c1c[nH]c2ccccc12 returned NALP3 yeast inh 2, NALP1 inh 21, TIM10 inh 41*, tim10-1 inh 44*, tim23-1 inh 40, tim10-1 conf 36* and TIM10 conf 28*.
`O=C(Oc1c(CN2CCOCC2)cc(Cl)c2cccnc12)c1cccs1` gave NALP3 yeast inh 38, NALP1 inh 14, TIM10 inh 42*, tim10-1 inh 47*, tim23-1 inh 36, tim10-1 conf 41* and TIM10 conf 26.
For Cc1[nH]n(-c2ccc([N+](=O)[O-])cc2)c(=O)c1C=NCCN1CCN(C(=O)c2ccc(F)cc2)CC1 the results were NALP3 yeast inh 19, NALP1 inh -17, TIM10 inh 15, tim10-1 inh 36 and tim23-1 inh 30.
`Cc1cccc(NC(=O)C2(c3ccccc3)CC2(Cl)Cl)c1` (stereo not given) gave NALP3 yeast inh -3, NALP1 inh -8, TIM10 inh 23, tim10-1 inh 39 and tim23-1 inh 26.
COc1ccc2c(c1)[nH]c1c(N3CCN(Cc4ccc5c(c4)OCO5)CC3)ncnc12 was read as NALP3 yeast inh 9, NALP1 inh 13, TIM10 inh 47*, tim10-1 inh 47*, tim23-1 inh 44, tim10-1 conf 42* and TIM10 conf 27.
For O=C(/C(=C/O)N=Nc1ccccc1Cl)c1ccccc1 the results were NALP3 yeast inh 15, NALP1 inh -20, TIM10 inh 91*, tim10-1 inh 43*, tim23-1 inh 47, tim10-1 conf 21 and TIM10 conf 18.
Screening O=C(Nc1ccc(Cl)c(C(F)(F)F)c1)c1ccco1 returned NALP3 yeast inh -45, NALP1 inh 27, TIM10 inh 51*, tim10-1 inh 46*, tim23-1 inh 44, tim10-1 conf 56* and TIM10 conf 12.
For COc1ccc(-n2nc(C(=O)NCC(=O)NCc3cccc(F)c3)c3ccccc3c2=O)cc1Cl the results were NALP3 yeast inh 8, NALP1 inh 28, TIM10 inh -13, tim10-1 inh 2 and tim23-1 inh 2.
`O=C(OCN1C(=O)c2ccccc2C1=O)C1CCCCC1` gave NALP3 yeast inh -10, NALP1 inh 2, TIM10 inh 3, tim10-1 inh 23 and tim23-1 inh 10.
`COc1cc(NC(=O)c2cc(-c3ccco3)on2)cc(OC)c1OC` gave NALP3 yeast inh 27, NALP1 inh 9, TIM10 inh 19, tim10-1 inh -8 and tim23-1 inh 23.
Screening CN(CC(=O)Nc1ccc(Cl)c(Cl)c1)C(=O)C12CC3CC(CC(C3)C1)C2 returned NALP3 yeast inh 14, NALP1 inh 31, TIM10 inh 60*, tim10-1 inh 45*, tim23-1 inh 20, tim10-1 conf 19 and TIM10 conf 53*.
`Cc1c(Cc2ccccc2)c(=O)oc2c(C)c(OCC(=O)N[C@@H](Cc3ccccc3)C(=O)O)ccc12` gave NALP3 yeast inh 6, NALP1 inh -17, TIM10 inh 12, tim10-1 inh 23 and tim23-1 inh 17.
